# The supplement of paper PMC12340641
# System: HEK293FT dCK*-IKZF1
# Experiment: relative growth recovery (pomalidomide 10 uM = 100%, DMSO = 0%); higher = more growth rescue (IKZF1 fusion degradation)
# Settings: compound concentration: 5 uM; AraC concentration: 0.3 uM; overnight pretreatment + 4 days AraC
# Method in brief: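 Means of duplicates from different days are given for growth recovery, normalised per plate against a reference degrader and vehicle. The reference degrader set the 100% level and vehicle the 0% level. HEK293FT cells stably expressing a deoxycytidine kinase–IKZF1 fusion (300/well, 384-well) received 5 μM compound 2 h after seeding and, after overnight at 37 °C, 0.3 μM of a nucleoside suicide substrate plus medium for 4 days. Nuclei stained with Hoechst 33342 were then counted by whole-well imaging on day 5.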
row,SMILES,relative growth recovery
1,COc1cc([C@@H]2c3cc4c(cc3[C@@H](O[C@@H]3O[C@@H]5CO[C@@H](C)O[C@H]5[C@H](O)[C@H]3O)[C@H]3COC(=O)[C@H]23)OCO4)cc(OC)c1OP(=O)(O)O [Etoposide phosphate],-13%
2,COC(=O)C1=C(C)NC(C)=C(C(=O)OC(C)C)C1c1cccc2nonc12 (configuration not stated) [isradipine],1.6%
3,CC1(C)C(=O)N=C2C1=C(O)C(=O)c1ccccc12,-12.4%
4,CO[C@H]1CC[C@H](N2C(=O)CNc3ncc(-c4ccc(C(C)(C)O)nc4)nc32)CC1,-7.24%
5,CN(C)CC(O)Cn1c2ccc(Br)cc2c2cc(Br)ccc21 (configuration not stated) [wiskostatin],-2.88%
6,CCC1/C=C(\C)CC(C)CC(OC)C2OC(O)(C(=O)C(=O)N3CCCCC3C(=O)OC(/C(C)=C/C3CCC(O)C(OC)C3)C(C)C(O)CC1=O)C(C)CC2OC (configuration not stated) [Ascomycin (FK520)],13.5%
7,CCc1nc(N)nc(N)c1-c1ccc(Cl)cc1 [Pyrimethamine],-1.87%
8,O=C(Nc1ccc(C(O)(C(F)(F)F)C(F)(F)F)cc1)c1ccc(C(F)(F)F)cc1,53.1%
9,FC(F)(F)c1ccccc1-c1cc(C(F)(F)F)c2[nH]c(C3=NOC4(CCCCC4)C3)nc2c1,-3.06%
10,CCN1CCN(Cc2ccc(-c3cc4c(N[C@H](C)c5ccccc5)ncnc4[nH]3)cc2)CC1,-8.18%
11,CCCCCCCCCCCCCCCC[N+](C)(C)CCN(Cc1ccc(OC)cc1)c1ncccn1 [thonzonium bromide],-10.3%
12,CC[C@@]1(O)C(=O)OCc2c1cc1n(c2=O)Cc2cc3cc(O)ccc3nc2-1 [10-Hydroxycamptothecin],-13.2%
